Results filed as inconclusive are left out. Activity calls are given as the source filed them. Calls come from the whole dose curve; as a rule, active = well fitted curve in the direction sought with a large enough effect; inconclusive = small, poorly fitted or top-dose-only effect, or another doubt; inactive = no such curve, though single readings can be large; an effect the other way counts as inactive or inconclusive.
Assays:
[1] = Cellular Toxicity (caspase-3) Hek293 (AID 664);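 note: cells exposed to compound for 16 h at 37 °C before readout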
How it was run: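 HEK293 cells in complete medium treated 16 h at 37 °C, then Caspase-Glo 3/7 luminescence read after 20 min at room temperature. Normalized to DMSO and 100 uM tamoxifen; AC50 from Hill fit of concentration-response.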

[2] = Cellular Toxicity (caspase-3) N2a (AID 665); conditions: N2a cells, luminescence, normalized: DMSO 0%, 10 µM staurosporine 100%; at 92.2 µM (top of the series);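 note: compound exposure lasted 16 h at 37 °C before readout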
How it was run: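 Mouse N2a neuroblastoma cells, 1500 per well, treated 16 h at 37 °C in complete medium; caspase-3/7 activity by Caspase-Glo luminescence after 1 h. Normalized to DMSO and 10 uM staurosporine; AC50 from Hill fits.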

[3] = Cellular Toxicity (caspase-3) NIH 3T3 (AID 666);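 note: caspase signal read after 16 h compound exposure; 0% = DMSO basal and 100% = 100 µM tamoxifen stimulation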
How it was run: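 Mouse NIH 3T3 fibroblasts (1000/well) treated 16 h at 37 C; caspase-3/7 activity measured by Caspase-Glo 3/7 luminescence after 20 min. Normalized to DMSO and 100 uM tamoxifen; AC50 from Hill fits.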

[4] = Cellular Toxicity (caspase-3) Renal Proximal Tubule (AID 667); conditions: renal proximal tubule cells; at 91.7 µM (top of the series), primary cells freshly taken from rat, solvent-only wells 0%, staurosporine 100% unless noted;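 note: cells exposed to compound for 16 hours at 37 °C before detection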
How it was run: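 In qHTS format, rat primary proximal tubule cells seeded at 1000 per well are exposed to compounds for 16 hours at 37 °C. An increase in Caspase-Glo 3/7 luminescence indicates caspase activation.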

[5] = biological target: Cytochrome P450 3A4 (Homo sapiens) (UniProt P08684); experiment: qHTS Assay for Inhibitors and Substrates of Cytochrome P450 3A4 (AID 884); note: % is set by controls: 0 for no effect and ±100 for the full control effect; nearly all actives have a fitted effect of over 50% in size
How it was run: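 20 nM human CYP3A4 with 25 uM Luciferin-PPXE (at KM) in 200 mM KPO4, preincubated 10 min with compound; NADPH regeneration started a 60 min RT reaction. Luciferin detected by luminescence, normalized to 57 uM ketoconazole as full inhibition.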

[6] = Cell Viability - LYMP2-001 (AID 921);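 note: 0% = DMSO only and full inhibition = tetraoctylammonium bromide control wells; nearly all actives have a fitted effect of over 70% in size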
How it was run: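 qHTS, 1536-well; lymphoblastoid cells, 24 hr compound, 37 C; ATP by CellTiter-Glo, 30 min RT; luminescence; Hill-fit AC50.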

[7] = MultiTox-Fluor Cytotoxicity Assay - LYMP1-001 - Dead Cells (AID 946)
How it was run: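 Cytotoxicity as increased dead-cell protease fluorescence (bis-AAF-R110, 485/520 nm), read 60 min after MultiTox-Fluor reagent. Human lymphoblastoid line exposed 16 h; Hill-fitted AC50, with DMSO as 0% and 15 uM tetraoctylammonium bromide as 100%.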

[8] = Cell Viability - LYMP1-002 - Assay at 16 hr (AID 948);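 note: 0% = DMSO alone and full effect = 92 µM tetraoctylammonium bromide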
How it was run: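 Acute cytotoxicity is scored as a concentration-dependent fall in intracellular ATP in a human lymphoblastoid line (LYMP1-002) after 16 hr compound exposure at 37 C, measured by luciferase luminescence.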

[9] = MultiTox-Fluor Cytotoxicity Assay - LYMP1-002 - Live Cells (AID 955); note: % is set by controls: 0 for no effect and ±100 for the full control effect
How it was run: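 Human lymphoblastoid LYMP1-002 cells, 2500/well, treated 16 h at 37 C in complete medium. Live-cell protease activity via GF-AFC fluorescence (Ex/Em 405/510) after 60 min reagent incubation; AC50 from Hill fits.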

[10] = MultiTox-Fluor Cytotoxicity Assay - LYMP1-003 - Dead Cells (AID 961); note: nearly all actives have a fitted effect of over 70% in size
How it was run: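 Dead-cell protease release, detected as bis-AAF-R110 fluorescence at 485/520 nm, was measured in LYMP1-003 cells after 16 h compound treatment at 37 C. AC50 values came from Hill-modeled qHTS curves normalized to DMSO (0%) and 15 uM tetraoctylammonium bromide (100%).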

[11] = MultiTox-Fluor Cytotoxicity Assay - LYMP1-003 - Live Cells (AID 962);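 note: 0% = DMSO only and full loss = 92 µM tetraoctylammonium bromide; cytotoxic hits lower the live-cell protease signal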
How it was run: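 LYMP1-003 lymphoblastoid cells, 2500/well in complete medium, treated 16 h at 37 C; live-cell protease cleavage of GF-AFC read by fluorescence (Ex/Em 405/510) after 60 min reagent; AC50 from Hill fits of concentration-response.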

[12] = Cell Viability - LYMP1-003 - Assay at 24 hr (AID 963);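 note: plate controls were DMSO only for no effect and tetraoctylammonium bromide positive control for full effect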
How it was run: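 Human lymphoblastoid LYMP1-003 cells, 2500/well, treated 24 h at 37 C in complete medium. Viability read as intracellular ATP by CellTiter-Glo luminescence after 30 min at room temperature; AC50 from Hill-equation fits of qHTS concentration-response.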

[13] = Cell Viability - LYMP2-003 (AID 965);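 note: cells exposed to compounds for 24 h before reading; 0% = DMSO only and full effect = 92 µM tetraoctylammonium bromide; nearly all actives have a fitted effect of over 50% in size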
How it was run: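 Acute cytotoxicity is scored as a concentration-dependent drop in intracellular ATP, measured by luciferase luminescence in human lymphoblastoid cells treated for 24 hours at 37 C. AC50 values derive from Hill-equation modelling.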

[14] = Cell Viability - LYMP2-004 (AID 966);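 note: plate controls were DMSO only for no effect and tetraoctylammonium bromide control for full effect; nearly all actives have a fitted effect of over 65% in size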
How it was run: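 Lymphoblastoid LYMP2-004 cells, 2500 per well, were preincubated for 5 hr and then treated with compound for 24 h at 37 C in complete medium. Viability was read as cellular ATP by CellTiter-Glo luminescence, and AC50 values were taken from Hill fits to concentration-response data.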

[15] = Cell Viability - LYMP2-005 (AID 967);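 note: plate controls were DMSO only for no effect and 92 µM tetraoctylammonium bromide control for full effect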
How it was run: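 qHTS viability screen in LYMP2-005 cells: 24 h at 37 C with compound, ATP luminescence via CellTiter-Glo, AC50 from Hill curves.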

[16] = Cell Viability - LYMP2-009 (AID 968);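 note: 0% = DMSO alone and the full-kill end = tetraoctylammonium bromide at 92 µM; nearly all actives have a fitted effect of over 55% in size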
[17] = Cell Viability - LYMP2-011 (AID 969);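 note: 0% = DMSO only and full inhibition = 92 µM tetraoctylammonium bromide; nearly all actives have a fitted effect of over 60% in size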
How it was run: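 2500 cells/well in complete medium, compound-treated 24 h at 37 C. Viability read as intracellular ATP by CellTiter-Glo luminescence after 30 min at room temperature. AC50 from Hill fits of qHTS concentration-response data.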

[18] = Cell Viability - LYMP2-013 (AID 970);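 note: 0% = DMSO only and full inhibition = tetraoctylammonium bromide control; nearly all actives have a fitted effect of over 55% in size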
How it was run: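 Human lymphoblastoid LYMP2-013 cells, 2500/well, treated 24 h at 37 C in complete medium; viability as intracellular ATP by CellTiter-Glo luminescence after 30 min. AC50 from Hill fits of qHTS concentration-response.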

[19] = Cell Viability - LYMP2-015 (AID 971);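 note: 0% = DMSO only and full effect = 92 µM tetraoctylammonium bromide; nearly all actives have a fitted effect of over 55% in size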
How it was run: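 LYMP2-015 human lymphoblastoid cells (2500/well) in complete medium, compound-treated 24 h at 37 C; viability read as cellular ATP by CellTiter-Glo luminescence after 30 min at room temperature. AC50 from Hill-equation fits of qHTS concentration-response data.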

[20] = Cell Viability - LYMP2-017 (AID 972); note: % is set by controls: 0 for no effect and ±100 for the full control effect; nearly all actives have a fitted effect of over 55% in size
How it was run: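 LYMP2-017 human lymphoblastoid cells (2500/well) settled 5 hr at 37 C, then exposed to compound 24 hr at 37 C in complete medium. Viability taken as intracellular ATP by CellTiter-Glo luminescence after 30 min at RT; AC50 from Hill fits.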

[21] = Cell Viability - LYMP2-019 (AID 973)
How it was run: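 Human lymphoblastoid LYMP2-019 cells (2500/well) preincubated 5 h at 37 C, then treated 24 h at 37 C in complete medium. Viability by CellTiter-Glo ATP luminescence after 30 min at room temperature; AC50 from Hill fits.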

[22] = Cell Viability - LYMP2-021 (AID 974)
How it was run: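 Human lymphoblastoid LYMP2-021 cells, 2500/well in complete medium, treated 24 hours at 37 C. Intracellular ATP by CellTiter-Glo luminescence (30 min, RT); AC50 from Hill fits of concentration-response.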

[23] = Cell Viability - LYMP2-023 (AID 975)
How it was run: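 LYMP2-023 human lymphoblastoid cells, 2500/well, preincubated 5 hr at 37 C, then compound-treated 24 hr at 37 C in complete medium. CellTiter-Glo luminescence (ATP) after 30 min at room temperature; AC50 from Hill-equation fits; tetraoctylammonium bromide positive control.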

[24] = Cell Viability - LYMP2-025 (AID 976);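 note: plate controls were DMSO only for no effect and tetraoctylammonium bromide control for full effect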
How it was run: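 Human lymphoblastoid LYMP2-025 cells, 2500/well, exposed 24 h at 37 C in complete medium in 1536-well qHTS. Viability as cellular ATP by CellTiter-Glo luminescence; AC50 from Hill fits of concentration-response data.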

Sequence of Cytochrome P450 3A4 (Homo sapiens) (P08684 whole entry, looked up): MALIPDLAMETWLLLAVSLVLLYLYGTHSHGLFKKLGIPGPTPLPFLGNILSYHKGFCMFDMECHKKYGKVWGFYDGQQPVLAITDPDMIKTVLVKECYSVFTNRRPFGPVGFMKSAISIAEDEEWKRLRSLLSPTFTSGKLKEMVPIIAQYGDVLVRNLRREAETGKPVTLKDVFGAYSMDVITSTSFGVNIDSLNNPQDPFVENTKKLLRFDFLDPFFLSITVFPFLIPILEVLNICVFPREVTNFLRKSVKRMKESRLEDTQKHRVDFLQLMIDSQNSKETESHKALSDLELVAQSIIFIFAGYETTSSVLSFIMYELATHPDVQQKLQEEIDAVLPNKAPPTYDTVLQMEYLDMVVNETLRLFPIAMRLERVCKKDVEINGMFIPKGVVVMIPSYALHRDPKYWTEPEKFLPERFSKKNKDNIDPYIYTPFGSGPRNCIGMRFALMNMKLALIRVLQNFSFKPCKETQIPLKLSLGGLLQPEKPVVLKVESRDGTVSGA

Oc1ccc(Cl)cc1Cl
inactive: outcome [1] | caspase-3 activation [2] -0.627% | outcome [3] | caspase-3 activation [4] -2.5% | Potency [5] | Potency [6] | Potency [7] | Potency [8] | outcome [9] | Potency [10] | Potency [11] | Potency [12] | Potency [13] | Potency [14] | Potency [15] | Potency [16] | Potency [17] | Potency [18] | Potency [19] | Potency [20] | Potency [21] | Potency [22] | Potency [23] | Potency [24]

— PubChem BioAssay (NCATS)
